# Bioassay records (PubChem)
# IL1B secr inh: blocks inflammasome-driven IL-1 beta release; THP-1 LPS/ATP IL-1B secretion, AlphaLISA, 16 h; hits give low values; activity change, % at 57.5 µM; actives 4.7% (n = 360,000); AID 743279; in the data active = activity change below about -50%; inconclusive = mostly about -30% to -49%; note: % is set by controls: 0 for no effect and ±100 for the full control effect
#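 Secreted IL-1B measured by AlphaLISA bead assay after 16 h compound exposure of THP-1 cells; compounds (final up to 57.5 uM) added 1 h before LPS (250 ng/mL) and ATP (1.25 mM) stimulation; lower signal means less secretion.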
# DT40 TDP1 CPT: DT40-hTDP1 cell growth loss with CPT | chicken DT40 Tdp1-/-;hTDP1 cells + 20 nM CPT, ATP luminescence, 48 h | Potency, µM (titrated, usually from 46.2 µM), without a hit: at the highest dose activity change, negative = growth inhibition, hits mostly inhibitors | actives 12% (n = 420,000) | AID 686979; note: potency is the fitted concentration of half-maximal effect; % is set by controls: 0 for no effect and ±100 for the full control effect; nearly all actives have a fitted effect of over 55% in size
#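 Cell growth measured by CellTiter-Glo luminescence after a minimum 48 h, 37 C compound exposure with 20 nM CPT in Tdp1-knockout DT40 cells stably expressing hTDP1, seeded 400/well; qHTS titration format.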
# DRD3 agonist: D3 dopamine receptor (human) agonism; P35462; D3R DiscoveRx beta-arrestin cells, luminescence, 90 min; max activation, %; actives 0.58% (n = 410,000); AID 652048; in the data active = max activation above about 30%; note: 0% is about no effect
# Target sequence (P35462 whole entry, looked up): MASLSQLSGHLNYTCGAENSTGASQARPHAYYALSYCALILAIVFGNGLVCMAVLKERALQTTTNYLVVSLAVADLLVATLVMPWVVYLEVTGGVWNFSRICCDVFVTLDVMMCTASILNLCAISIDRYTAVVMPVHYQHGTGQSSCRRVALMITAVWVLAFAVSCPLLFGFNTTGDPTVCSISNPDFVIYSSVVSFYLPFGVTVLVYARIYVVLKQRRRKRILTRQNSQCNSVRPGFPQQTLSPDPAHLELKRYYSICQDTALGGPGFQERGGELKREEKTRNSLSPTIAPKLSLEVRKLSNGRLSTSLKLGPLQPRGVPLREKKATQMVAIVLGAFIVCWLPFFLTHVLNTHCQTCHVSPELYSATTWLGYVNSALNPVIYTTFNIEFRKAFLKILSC
#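 Cells at 1500/well, incubated overnight, then treated with pinned compounds (dopamine as control) for 90 min at 37 degrees C. DiscoveRx reagent added for 30 - 60 minutes at room temperature; luminescence read.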
# TDP1 cell noCPT: qHTS for Inhibitors of human tyrosyl-DNA phosphodiesterase 1 (TDP1): qHTS in cells in absence of CPT. DT40 Tdp1-/- hTDP1 cells, no CPT, ATP luminescence, 48 h. Potency, µM (titrated, usually from 46.2 µM), for the others: at the highest dose activity change, negative = growth inhibition, usual class: inhibitors. actives 15% (n = 420,000). AID 686978, 2013; note: potency is the fitted concentration of half-maximal effect; % is set by controls: 0 for no effect and ±100 for the full control effect; nearly all actives have a fitted effect of over 55% in size
#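 Growth of hTDP1-complemented DT40 Tdp1-knockout cells is measured by ATP luminescence after at least 48 hr compound exposure at 37 °C, with DMSO substituting for the 20 nM CPT used in the parallel screen.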
# D3 antag: blocks the human D3 dopamine receptor; P35462; D3R cells, DiscoveRx beta-arrestin luminescence, antagonist mode; hits give low values; max response, negative = inhibition, %; actives 2.5% (n = 360,000); AID 652054; in the data active = max response below about -50%; inconclusive = no clear call, values can overlap the other calls; note: % is set by controls: 0 for no effect and ±100 for the full control effect
#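 Cells plated overnight at 1500 cells/well, then exposed to library compounds with dopamine controls for 90 minutes at 37 degrees C. DiscoveRx reagent added for 30–60 minutes at room temperature; luminescence read, quantitative HTS format.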
# ClpP mod: qHTS Assay for Activators of ClpP; Potency, µM (top dose mostly 57.5 µM), inactives show at the top dose activity change, negative = active; ATP-dependent Clp protease proteolytic subunit (Bacillus subtilis (strain 168)), P80244; purified B. subtilis ClpP, FRET peptide cleavage, 20 min; actives 1.9% (n = 340,000); AID 651965, 2013; active = well fitted falling curve with a large enough effect; inconclusive = small, poorly fitted or top-dose-only effect; inactive = no such curve, though single readings can be large or run the other way; note: potency is the fitted concentration of half-maximal effect; the source files actives as falling curves though it sought activators and does not explain the sign; nearly all actives have a fitted effect of over 65% in size
# Target sequence (P80244 whole entry, looked up): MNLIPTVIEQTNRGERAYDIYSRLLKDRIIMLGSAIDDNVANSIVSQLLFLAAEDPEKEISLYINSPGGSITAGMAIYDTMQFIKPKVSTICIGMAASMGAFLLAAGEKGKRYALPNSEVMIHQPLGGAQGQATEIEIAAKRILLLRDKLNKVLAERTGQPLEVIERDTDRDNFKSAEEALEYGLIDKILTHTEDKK
#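 Buffer: 100 mM Tris/HCl pH8, 100 mM KCl, 0.05% low protease BSA, 2.5% glycerol, 0.01% Tween-20. ClpP 10 microg/mL final; 20 min RT; delta FRET normalized to ADEP and DMSO controls.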
# Starred values were filed as active, the others as inactive; ? = inconclusive; . = not tested or not shown. This is a sample that favours compounds with a hit; in the whole collection about 21% have one here. Unless noted, calls come from the whole dose curve; as a rule, active = well fitted inhibition curve with a large enough effect; inconclusive = small, poorly fitted or top-dose-only effect; inactive = flat fitted curve, though single readings scatter.
SMILES,IL1B secr inh,DT40 TDP1 CPT,DRD3 agonist,TDP1 cell noCPT,D3 antag,ClpP mod
CN(CCN(C)c1nc(-c2cccs2)nc2ccccc12)C(=O)OC(C)(C)C,.,10µM*,.,14µM*,.,-10%
O=C(/C=C/c1cccc(Cl)c1)c1ccc([N+](=O)[O-])o1,-102*,0.58µM*,-10,0.58µM*,-84*,0%
COc1ccc2c(c1)c1c(c(=O)n(Cc3ccccc3)c(=O)n1Cc1ccccc1)n2C,.,-17%,2,-1%,.,?
CC(=O)Nc1cc2c(cc1[N+](=O)[O-])-c1ccccc1C2O (centres undefined),?,?,-12,12µM*,-15,.
C=CCN(CC=C)C(=O)CN1C(=O)NC(Cc2c[nH]c3ccccc23)C1=O (centres undefined),1,-3%,4,-15%,17,.
Cc1ccc(C(=O)Nc2cccc([N+](=O)[O-])c2)cc1S(=O)(=O)Nc1cccc(C(=O)O)c1,13,?,6,?,-1,.
COc1ccccc1-n1c(-c2ccccc2)c[nH]c1=S,41,18µM*,-3,16µM*,-15,-3%
Cc1cc(C)nc(N/N=C/C2=C(O)CC(c3ccc(F)cc3)CC2=O)n1 (centres undefined),252,23µM*,-26,9.2µM*,-121*,0%
O=C(Nc1ccc(Nc2ccccc2)cc1)c1cccc(F)c1,-15,?,2,18µM*,-9,0%
O=C(NCC1CCCO1)c1cc2nc(-c3ccco3)cc(C(F)(F)Cl)n2n1 (centres undefined),7,-4%,7,-5%,23,-5%
CCC1CN(C(=O)N2CCC(C(=O)N3CCN(c4ccccc4F)CC3)CC2)c2ccccc2O1 (centres undefined),.,16µM*,12,16µM*,.,-2%
COc1ccc(Nc2nc3ccccc3n3cnnc23)cc1Cl,8,?,8,-24%,10,-14%
CCOC(=O)[C@]12CCCC=C1N(Cc1ccc(Cl)cc1Cl)C(=O)[C@H](CC(=O)NCc1ccccc1)C2,0,?,1,?,1,0%
CCN(CC)S(=O)(=O)c1ccc(N/N=C(\C)c2ccc(OC)cc2O)nc1,243,3.3µM*,2,29µM*,-10,-4%
O=C(NC(=S)NCCN1CCOCC1)c1ccc(Cl)cc1Cl,-1,2%,1,-4%,-15,-2%
COc1ccc(NC(=O)c2csnn2)cc1Cl,.,?,-3,?,.,-2%
O=C(CSCc1c(F)cccc1Cl)Nc1ccccc1C(=O)N1CCOCC1,-3,-10%,-1,-12%,7,3%
CCC(=O)N1c2ccccc2CC1C(=O)NCCc1ccccc1C (centres undefined),.,?,-21,-21%,.,-3%
CCCCNC(=O)c1ccc2c(c1)N(C)C(=O)c1ccccc1S2,-1,?,-1,?,-2,1%
CC(=O)Nc1cccc(-n2cc3c(c2-c2ccccc2Cl)c(=O)n(C)c(=O)n3C)c1,.,?,8,?,.,28µM*
CC(C)NC(=O)N1CCCC2(CCN(S(=O)(=O)c3ccccc3)CC2)C1,.,4%,.,-4%,.,.
Cc1ccc(S(=O)(=O)NCC(c2ccc3c(c2)OCO3)N2CCN(c3ccccc3)CC2)cc1 (centres undefined),-8,?,5,?,11,-1%
Nc1nc(-c2ccccc2)c(CCCOc2ccc([N+](=O)[O-])cc2)c(=O)[nH]1,12,-1%,7,?,13,-5%
O=C(C1CCN(C2CC(=O)N(c3cccc(Cl)c3)C2=O)CC1)N1CCCC1 (centres undefined),2,16µM*,4,?,22,2%
CS(=O)(=O)NCCCNc1ccc(Cl)cc1[N+](=O)[O-],-5,-5%,-3,-24%,-50*,0%
SMILES,IL1B secr inh,DT40 TDP1 CPT,DRD3 agonist,TDP1 cell noCPT,D3 antag,ClpP mod
COc1ccc(N(Cc2cccs2)C(=O)COc2ccc([N+](=O)[O-])cc2)cc1,.,?,-3,26µM*,.,-1%
COc1ccc(NS(=O)(=O)c2ccc3[nH]c4c(c3c2)CCCC4)cc1OC,.,13µM*,1,15µM*,.,-8%
O=C(Nc1ccc(N2CCN(C(=O)c3ccco3)CC2)c(Cl)c1)c1c(F)c(F)c(F)c(F)c1F,-90*,15µM*,4,18µM*,22,1%
COC(=O)c1ccc(COc2ccccc2/C=N/NS(=O)(=O)c2ccc(C)cc2)cc1,57,18µM*,-4,?,-28,-1%
COc1ccccc1NC(=O)C(C)OC(=O)CCNS(=O)(=O)c1ccc(C)c(C)c1 (centres undefined),13,?,-8,?,-20,2%
CC(C)c1ccc(NC(=O)Nc2nc(C(N)c3ccccc3)cs2)cc1 (centres undefined),-94*,?,1,23µM*,24,-3%
COc1cccc(CNC(=O)CNS(=O)(=O)c2ccc3nc(C)sc3c2)c1,.,?,0,15µM*,.,-2%
CCOc1cc(C(=O)NCCCn2ccnc2)cc(OCC)c1OCC,12,1%,-1,13%,-5,-1%
Cn1c(Oc2ccc(F)cc2)nc2c1c(=O)n(Cc1ccccc1Cl)c(=O)n2C,.,23µM*,19,12µM*,.,-2%
CCCCCC(=O)Nc1cccc(C2=NOC3(C2)C[C@@H](C(N)=O)N(C(=O)Cc2ccc([N+](=O)[O-])cc2)C3)c1 (some centres undefined),-29,?,2,?,-56*,-2%
O=C1CCC[C@@H]2C[C@@]3(C[C@@H]4CCN1[C@H]24)Nc1cc(Cl)ccc1NC3=NC1CCCCC1,23,?,-40,?,-78*,0%
CCOc1ccccc1CNC(=O)c1cc2c(=O)n(Cc3ccccc3)ccc2nc1C,.,18µM*,-4,16µM*,.,4%
CN1CCN(c2ccc(Cl)cc2NC(=O)C2COc3ccccc3O2)CC1 (centres undefined),-4,?,1,29µM*,5,-2%
O=C(Nc1c2c(nn1-c1cccc(Cl)c1)CS(=O)(=O)C2)c1ccc2c(c1)OCO2,-16,2%,-3,-6%,-6,-4%
COc1ccc(CNCC(=O)Nc2ccccc2-n2cccc2)cc1,11,8.2µM*,-1,6.5µM*,7,-2%
O=C(CCCc1nc(-c2ccc(Cl)cc2)no1)NCc1ccco1,.,7.3µM*,3,12µM*,.,1%
CCCC(=O)Nc1ccccc1-c1nnc(SCC)[nH]c1=O,-9,-1%,0,12%,-6,1%
